Measurements from PubChem BioAssay (NCATS).
Records with an inconclusive call do not appear. Calls of active or inactive are those of the source. Unless noted, calls follow the shape of the dose curve; as a rule, active = well fitted curve in the direction sought with a large enough effect; inconclusive = small, poorly fitted or top-dose-only effect, or another doubt; inactive = no such curve, though single readings can be large; an effect the other way counts as inactive or inconclusive.

Assays:
[1] = AP1 Signaling Pathway (AID 357; active = well fitted curve in either direction with a large enough effect, not every such curve was filed as active;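 also: ME-180 reporter cells stimulated with EGF at its EC50 level; % is scaled to controls: 0 for no effect and ±100 for the full control effect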); details: ME-180 (cervical carcinoma) AP-1-bla reporter, EGF-induced, beta-lactamase ratio, 5 h; at 7.69 µM (top of the series) unless noted
Method in brief: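 A ratiometric CCF4 readout (405 nm excitation; 460 and 530 nm emission) quantified AP-1-driven beta-lactamase in ME-180 cells after 5 h with compound and EC50 EGF; AC50 values were derived for activators and inhibitors.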

[2] = Stat Signaling Pathway (AID 446; active = well fitted curve in either direction with a large enough effect, not every such curve was filed as active;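 also: ME-180 cervical cancer cells given 40 pM IL-6 alongside compound; SIE-controlled beta-lactamase reporter measured as 460/530 nm FRET emission ratio; % is scaled to controls: 0 for no effect and ±100 for the full control effect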)
Method in brief: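 Normalization used AC90 stimulation (300 pM IL-6) and AC90 inhibition (125 nM pan-JAK inhibitor at 40 pM IL-6). The underlying signal is SIE-driven beta-lactamase in ME-180 cells after 5 h IL-6 exposure with compound.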

[3] = target: Ubiquitin carboxyl-terminal hydrolase 1 (Homo sapiens) (UniProt O94782); assay: Inhibitors of USP1/UAF1: Pilot qHTS (AID 504865);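 also: rhodamine fluorescence freed from ubiquitin-rhodamine substrate followed over time; top concentration of the series differs between compounds; % is scaled to controls: 0 for no effect and ±100 for the full control effect; nearly all actives have a fitted effect of over 35% in size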
Ubiquitin carboxyl-terminal hydrolase 1 (Homo sapiens), sequence (O94782 whole entry, looked up): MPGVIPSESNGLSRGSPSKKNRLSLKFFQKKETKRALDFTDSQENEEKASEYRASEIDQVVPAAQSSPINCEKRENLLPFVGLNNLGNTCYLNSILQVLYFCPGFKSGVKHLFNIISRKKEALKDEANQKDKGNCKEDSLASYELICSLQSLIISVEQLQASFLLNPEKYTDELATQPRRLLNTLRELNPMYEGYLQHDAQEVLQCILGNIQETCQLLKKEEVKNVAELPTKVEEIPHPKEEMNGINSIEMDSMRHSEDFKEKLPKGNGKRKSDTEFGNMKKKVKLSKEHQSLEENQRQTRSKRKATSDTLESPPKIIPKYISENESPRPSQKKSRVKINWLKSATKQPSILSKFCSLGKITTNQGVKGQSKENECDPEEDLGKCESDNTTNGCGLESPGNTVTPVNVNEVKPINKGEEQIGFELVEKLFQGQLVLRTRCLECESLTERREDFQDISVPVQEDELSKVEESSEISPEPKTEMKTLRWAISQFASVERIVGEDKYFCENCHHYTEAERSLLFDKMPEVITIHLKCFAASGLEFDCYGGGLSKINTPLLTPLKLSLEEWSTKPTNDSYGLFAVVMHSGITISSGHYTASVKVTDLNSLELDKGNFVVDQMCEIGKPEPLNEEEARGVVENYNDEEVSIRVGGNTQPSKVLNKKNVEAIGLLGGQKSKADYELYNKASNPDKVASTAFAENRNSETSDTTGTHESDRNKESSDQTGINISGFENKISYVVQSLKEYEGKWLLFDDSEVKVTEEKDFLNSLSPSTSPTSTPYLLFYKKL
Method in brief: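 USP1/UAF1 complex (1nM) preincubated with compound 15 min at room temperature, then Ub-Rho substrate (150nM final) added. Fluorescence read kinetically at 480/540 nm, 6 reads every 60 seconds. Buffer: 50mM HEPES pH 7.8, 0.5mM EDTA, 0.1 mg/ml BSA, 1mM TCEP, 0.01% Tween-20.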

[4] = target: Voltage-gated inwardly rectifying potassium channel KCNH2 (Homo sapiens) (UniProt Q12809); assay: qHTS Assay for Small Molecule Inhibitors of the Human hERG Channel Activity (AID 588834);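 also: top concentration of the series differs between compounds; % is scaled to controls: 0 for no effect and ±100 for the full control effect; lower thallium flux fluorescence means stronger hERG block; nearly all actives have a fitted effect of over 50% in size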
Voltage-gated inwardly rectifying potassium channel KCNH2 (Homo sapiens), sequence (Q12809 whole entry, looked up): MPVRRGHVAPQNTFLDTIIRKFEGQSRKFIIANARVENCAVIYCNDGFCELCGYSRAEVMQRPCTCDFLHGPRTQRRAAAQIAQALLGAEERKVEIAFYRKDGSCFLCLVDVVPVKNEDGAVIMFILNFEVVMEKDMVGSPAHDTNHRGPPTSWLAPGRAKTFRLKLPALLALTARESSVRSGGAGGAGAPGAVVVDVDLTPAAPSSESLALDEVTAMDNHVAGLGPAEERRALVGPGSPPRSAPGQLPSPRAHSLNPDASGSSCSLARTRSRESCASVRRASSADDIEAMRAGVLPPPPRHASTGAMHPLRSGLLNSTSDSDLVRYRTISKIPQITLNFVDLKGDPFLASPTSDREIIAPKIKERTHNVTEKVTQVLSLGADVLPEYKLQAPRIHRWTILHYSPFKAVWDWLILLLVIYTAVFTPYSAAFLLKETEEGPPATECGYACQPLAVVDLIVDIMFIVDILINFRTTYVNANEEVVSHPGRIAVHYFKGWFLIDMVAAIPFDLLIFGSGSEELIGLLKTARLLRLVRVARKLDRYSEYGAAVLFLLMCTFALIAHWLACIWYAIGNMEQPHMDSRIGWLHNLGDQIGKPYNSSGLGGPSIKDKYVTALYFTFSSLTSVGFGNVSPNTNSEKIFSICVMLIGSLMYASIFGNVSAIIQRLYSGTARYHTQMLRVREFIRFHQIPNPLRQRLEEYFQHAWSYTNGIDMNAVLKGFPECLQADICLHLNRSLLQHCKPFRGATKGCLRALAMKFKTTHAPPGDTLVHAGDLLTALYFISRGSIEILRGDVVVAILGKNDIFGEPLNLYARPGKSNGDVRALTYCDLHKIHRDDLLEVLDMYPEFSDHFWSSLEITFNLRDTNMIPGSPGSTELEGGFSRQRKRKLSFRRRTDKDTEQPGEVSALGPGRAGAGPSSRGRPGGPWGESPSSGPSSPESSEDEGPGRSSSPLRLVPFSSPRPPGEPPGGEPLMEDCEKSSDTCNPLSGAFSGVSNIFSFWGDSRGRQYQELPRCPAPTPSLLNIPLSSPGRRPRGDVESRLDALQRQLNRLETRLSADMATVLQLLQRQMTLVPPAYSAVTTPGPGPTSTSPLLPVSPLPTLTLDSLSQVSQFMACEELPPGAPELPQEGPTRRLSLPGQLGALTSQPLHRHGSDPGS
Method in brief: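 In hERG-transduced U2OS cells, dye-loaded for 1 hr at room temperature in dark, test compounds incubated 10 min at 37 °C before thallium stimulation. AC50 values derived by Hill modelling of concentration-response.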

[5] = target: Luciferin 4-monooxygenase (Photinus pyralis) (UniProt P08659); assay: Biochemical firefly luciferase enzyme assay for NPC (AID 624030);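 also: purified P. pyralis luciferase at 10 nM with luciferin and ATP substrate; 0% = DMSO and -100% = full luciferase inhibition by PTC124 control; nearly all actives have a fitted effect of over 70% in size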
Luciferin 4-monooxygenase (Photinus pyralis), sequence (P08659 whole entry, looked up): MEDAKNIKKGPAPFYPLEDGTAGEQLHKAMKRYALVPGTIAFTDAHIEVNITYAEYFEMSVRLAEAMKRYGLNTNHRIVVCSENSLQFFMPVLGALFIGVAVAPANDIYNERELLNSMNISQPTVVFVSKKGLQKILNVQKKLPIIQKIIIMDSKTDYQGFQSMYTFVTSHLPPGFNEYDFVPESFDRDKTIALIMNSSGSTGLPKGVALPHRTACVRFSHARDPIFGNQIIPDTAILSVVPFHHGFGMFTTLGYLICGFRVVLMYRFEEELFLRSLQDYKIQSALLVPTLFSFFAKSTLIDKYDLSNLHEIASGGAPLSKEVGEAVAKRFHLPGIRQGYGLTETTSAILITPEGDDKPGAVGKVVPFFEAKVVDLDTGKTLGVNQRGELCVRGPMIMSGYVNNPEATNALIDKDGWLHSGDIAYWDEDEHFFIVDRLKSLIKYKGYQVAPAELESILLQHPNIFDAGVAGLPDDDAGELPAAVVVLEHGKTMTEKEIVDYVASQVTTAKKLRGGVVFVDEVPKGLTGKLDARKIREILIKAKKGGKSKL
Method in brief: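 Counter-screen for direct inhibition of the luciferase enzyme by approved-drug library compounds, run at 10 nM enzyme in 50 mM Tris acetate (final). Luminescence was read within 5 min of enzyme-buffer addition and normalized to PTC124 versus DMSO (0%).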

[6] = S16 Schwann cell viability assay (CellTiter-Glo assay) (AID 624031);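 also: native untransfected S16 rat Schwann cells; cellular ATP luminescence as a viability measure; plate controls were DMSO-treated cells for no effect and cell-free wells for full effect; nearly all actives have a fitted effect of over 70% in size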
Method in brief: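 Cells were seeded at 500-750 per well in phenol red-free DMEM with 10% FBS and left overnight. Compounds or DMSO were pinned in, incubation ran 24 h at 37 °C/5% CO2, then CellTiter-Glo reagent was added and luminescence measured.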

[7] = S16 Schwann cell PMP22 intronic element firefly luciferase assay (AID 624032); also: potency is read from the fitted curve at half-maximal effect; nearly all actives have a fitted effect of over 30% in size
Method in brief: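 Rat S16 Schwann cells stably carrying a PMP22 intronic element-driven Fluc reporter were seeded overnight, then exposed to compounds for 24 h at 37 °C. Luminescence was normalized to PTC124 (positive control) and DMSO (0% activity).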

[8] = Cytotoxicity counterscreen for NFkB agonists and antagonists (AID 624476);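 also: cells exposed to compound for 48 hours; % is scaled to controls: 0 for no effect and ±100 for the full control effect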
[9] = qHTS Assay for Identification of Small Molecule Agonists for NFkB Signaling Pathway. (AID 624478);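 also: compounds tested together with TNF alpha at its EC50 of 10 pM; 0% is about no effect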
Method in brief: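 Assay medium contained 0.5% FBS and 10 mM HEPES pH 7.3. Compounds were added together with TNF alpha (10 pM final), incubated 5 h at 37 C, and the beta-lactamase signal was measured fluorometrically.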

[10] = qHTS Assay for Identification of Small Molecule Antagonists for NFkB Signaling Pathway. (AID 624479; calls by dose curve;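 also: pathway stimulated with TNF alpha; % is scaled to controls: 0 for no effect and ±100 for the full control effect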)
[11] = NCATS anti-infectives library activity on HEK293 viability as a counter-qHTS vs the C. elegans viability qHTS (AID 1745854)
Method in brief: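 Compound titrations (final up to 41.7 uM) were incubated with HEK293 cells for 24 hr at 37C under 5% CO2. Viable cells were quantified with CellTiter-Glo after 10 min at ambient temperature.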

[12] = target: Phospholipid hydroperoxide glutathione peroxidase GPX4 (Homo sapiens) (UniProt P36969); assay: Primary qHTS Assay for Inhibitors of Recombinant Selenoprotein Glutathione Peroxidase 4 (GPX4) (AID 1845192); also: % is scaled to controls: 0 for no effect and ±100 for the full control effect; nearly all actives have a fitted effect of over 65% in size
Phospholipid hydroperoxide glutathione peroxidase GPX4 (Homo sapiens), sequence (P36969 whole entry, looked up): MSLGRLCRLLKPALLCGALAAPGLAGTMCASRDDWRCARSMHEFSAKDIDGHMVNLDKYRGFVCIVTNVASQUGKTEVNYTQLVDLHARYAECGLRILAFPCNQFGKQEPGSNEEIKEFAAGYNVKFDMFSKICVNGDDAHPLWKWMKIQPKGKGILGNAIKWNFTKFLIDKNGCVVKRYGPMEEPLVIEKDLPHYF
Method in brief: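 qHTS, GR-coupled: GPX4 200 nM + cpd 30 min RT → GSH 1 mM, NADPH 0.5 mM, GR 100 nM → CHP 0.5 mM start; fluor 340/450 at t0 and t15 min; no-enzyme wells as control.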

[13] = qHTS drug screen for cell cycle checkpoint inhibitors in PARPi-resistant BRCA-mutant ovarian cancer cell lines. (AID 1963452; calls by dose curve); details: PEO1/OlaR viability, CellTiter-Glo luminescence, 96 h, stronger effect = lower value
Method in brief: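 PEO1, PEO4 and PEO1/OlaR ovarian cancer cells, 600 per well, exposed 96 h at 37C to a dilution series. Viability read by CellTiter-Glo luminescence, normalized to DMSO and empty wells; activity summarized as Z-AUC.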

[14] = qHTS profiling for inhibitors of Plasmodium falciparum proliferation (AID 504749); also: nearly all actives have a fitted effect of over 60% in size; also: potency is read from the fitted curve at half-maximal effect;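 as to activity, negative = inhibition: 0% = DMSO vehicle and full inhibition = artemisinin control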; details: P. falciparum in erythrocytes, SYBR Green DNA, 72 h, at 28.7 µM (top of the series)
Method in brief: (§1)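 Fluorescence of SYBR Green-bound parasite DNA, read at 485/535 nm, served as the growth measure. Infected erythrocytes were cultured with compound 72 h; artemisinin (0.29 uM) and DMSO wells defined the normalization range.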

[15] = system: 3D7; assay: as above; details: P. falciparum in erythrocytes, SYBR Green DNA, 72 h; series mostly up to 28.7 µM
Method in brief: as §1

[16] = system: 7G8; assay: as above; details: P. falciparum in erythrocytes, SYBR Green DNA, 72 h; series mostly up to 28.7 µM
Method in brief: as §1

[17] = system: AA1029; assay: as above; details: P. falciparum in erythrocytes, SYBR Green DNA, 72 h; series mostly up to 28.7 µM
Method in brief: as §1

[18] = system: AS120; assay: as above; details: P. falciparum in erythrocytes, SYBR Green DNA, 72 h; series mostly up to 28.7 µM
Method in brief: as §1

[19] = system: ATS189; assay: as above; details: P. falciparum in erythrocytes, SYBR Green DNA, 72 h; series mostly up to 28.7 µM
Method in brief: as §1

[20] = system: ATS95; assay: as above; details: P. falciparum in erythrocytes, SYBR Green DNA, 72 h; series mostly up to 28.7 µM
Method in brief: as §1

[21] = system: C2A; assay: as above; details: P. falciparum in erythrocytes, SYBR Green DNA, 72 h; series mostly up to 28.7 µM
Method in brief: as §1

[22] = system: CP185; assay: as above; details: P. falciparum in erythrocytes, SYBR Green DNA, 72 h; series mostly up to 28.7 µM
Method in brief: as §1

[23] = system: CP191; assay: as above; details: P. falciparum in erythrocytes, SYBR Green DNA, 72 h; series mostly up to 28.7 µM
Method in brief: as §1

[24] = system: CP192; assay: as above; details: P. falciparum in erythrocytes, SYBR Green DNA, 72 h; series mostly up to 28.7 µM
Method in brief: as §1

[25] = system: CP194; assay: as above; details: P. falciparum in erythrocytes, SYBR Green DNA, 72 h; series mostly up to 28.7 µM
Method in brief: as §1

[26] = system: CP201; assay: as above; details: P. falciparum in erythrocytes, SYBR Green DNA, 72 h; series mostly up to 28.7 µM
Method in brief: as §1

[27] = system: CP203; assay: as above; details: P. falciparum in erythrocytes, SYBR Green DNA, 72 h; series mostly up to 28.7 µM
Method in brief: as §1

[28] = system: CP211; assay: as above; details: P. falciparum in erythrocytes, SYBR Green DNA, 72 h; series mostly up to 28.7 µM
Method in brief: as §1

[29] = system: CP217; assay: as above; details: P. falciparum in erythrocytes, SYBR Green DNA, 72 h; series mostly up to 28.7 µM
Method in brief: as §1

[30] = system: CP237; assay: as above; details: P. falciparum in erythrocytes, SYBR Green DNA, 72 h; series mostly up to 28.7 µM
Method in brief: as §1

[31] = system: CP238; assay: as above; details: P. falciparum in erythrocytes, SYBR Green DNA, 72 h; series mostly up to 28.7 µM
Method in brief: as §1

[32] = system: CP247; assay: as above; details: P. falciparum in erythrocytes, SYBR Green DNA, 72 h; series mostly up to 28.7 µM
Method in brief: as §1

[33] = system: CP250; assay: as above; details: P. falciparum in erythrocytes, SYBR Green DNA, 72 h; series mostly up to 28.7 µM
Method in brief: as §1

CCC(C)n1ncn(-c2ccc(N3CCN(c4ccc(OCC5COC(Cn6cncn6)(c6ccc(Cl)cc6Cl)O5)cc4)CC3)cc2)c1=O (stereo unspecified)
active: Potency [7] 3.22 µM | Potency [15] 3.16 µM | Potency [16] 3.55 µM | Potency [30] 5.01 µM
0.019: Z-AUC ([13]; measured here: PEO1 parental Z-AUC)
-0.0223: Z-AUC ([13]; measured here: PEO4 Z-AUC)
inactive: activity change, negative = inhibition [1] -2.36% [at 17.2 µM] | outcome [2] | Potency [3] | Potency [4] | Potency [5] | Potency [6] | outcome [8] | outcome [9] | outcome [10] | Potency [11] | Potency [12] | Z-AUC [13] -0.487 | activity, negative = inhibition ([14]; parasite line A) 0.495% | activity, negative = inhibition ([14]; parasite line B) -11% | Potency [17] | Potency [18] | Potency [19] | Potency [20] | Potency [21] | Potency [22] | Potency [23] | Potency [24] | Potency [25] | Potency [26] | Potency [27] | Potency [28] | Potency [29] | Potency [31] | Potency [32] | Potency [33]
